Source: PubChem BioAssay (several laboratories)
CYP2C19 act – human CYP2C19 activators, primary screen, biochemical, luminescence. Cytochrome P450 2C19 (Homo sapiens), P33261. recombinant CYP2C19, luciferin-H EGE luminescence; active compounds read high; 0 = fully inhibited enzyme, 1 = untreated enzyme. activation factor at 5 µM. 96,000 tested, under 10 active;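 active = activation factor of at least 2 at 5 µM in the primary screen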;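 note: 0 = wells with 2.5 mM tranylcypromine and 1 = vehicle-only wells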
Target sequence (P33261 whole entry, looked up): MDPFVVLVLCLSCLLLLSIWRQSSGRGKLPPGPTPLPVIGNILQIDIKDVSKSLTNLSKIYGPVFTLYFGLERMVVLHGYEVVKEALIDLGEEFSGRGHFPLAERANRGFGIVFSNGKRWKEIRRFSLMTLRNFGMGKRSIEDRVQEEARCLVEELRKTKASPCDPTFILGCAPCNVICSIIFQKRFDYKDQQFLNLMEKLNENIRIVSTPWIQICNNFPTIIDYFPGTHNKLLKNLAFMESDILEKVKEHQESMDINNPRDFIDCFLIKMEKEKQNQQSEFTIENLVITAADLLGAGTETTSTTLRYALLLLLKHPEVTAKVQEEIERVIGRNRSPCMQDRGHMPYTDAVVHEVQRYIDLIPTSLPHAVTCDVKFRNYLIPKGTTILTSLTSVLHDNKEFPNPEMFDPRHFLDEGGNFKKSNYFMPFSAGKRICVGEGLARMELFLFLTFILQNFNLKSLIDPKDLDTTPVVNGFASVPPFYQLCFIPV
CYP2C9 activ – human CYP2C9 activators, primary screen, biochemical, luminescence. Cytochrome P450 2C9 (Homo sapiens), P11712. recombinant CYP2C9, luciferin-H conversion; active compounds read high; factor 1 = untreated enzyme, 0 = blocked. activation factor at 5 µM. 96,000 compounds, 1.4% hits. AID 1024, 2008;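 active = activation factor of 2 or more for CYP2C9 at a 5 µM dose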;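 note: 0 = sulfaphenazole-blocked wells and 1 = vehicle-only wells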
PostGolgi yeast – phenotypic screen on post-Golgi transport, primary screen; post-Golgi transport phenotypic cell assay; inhibition, % at 10 µM; 98,000 compounds, 0.9% hits; AID 739, 2007;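 note: yeast cells grown in 1536-well plates; yeast grown about 18 h at 30C before absorbance read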
CYP2C9 inhib – blockers of cytochrome P450 2C9 activity – biochemical, luminescence, ADME assay, primary screen. CYP2C9 Supersomes, luciferin-H conversion. inhibition, % at 5 µM. P11712. 96,000 compounds, 20% hits;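 active = blocking of liver enzyme CYP2C9 beyond about 50% at 5 µM, limit read from the data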
CYP2C19 inhib – blockers of cytochrome P450 2C19 activity – biochemical, luminescence, ADME assay, primary screen; P33261; CYP2C19 Supersomes, luciferin-H EGE luminescence, 30 min; inhibition, % at 5 µM; 96,000 compounds, 21% hits; AID 778, 2007;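 active = CYP2C19 inhibition above a set limit at 5 µM in the primary screen, cut at about 50% in these data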;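 note: plate controls were negative control wells for no effect and 2.5 mM tranylcypromine positive control for full effect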
PostGolgi ctrl – growth inhibition of yeast control strain, primary screen, counter-screen for post-Golgi transport modulator project; efflux-deficient yeast background strain, growth absorbance A615, 16 h; inhibition, % at 10 µM; 98,000 compounds, 5% hits
Numbers without * were called inactive; . = not tested or not shown. Only some compounds are listed: those with a hit (about 32% of all), similar ones and a draw of the others. Cut-off read from the data, not from the text of the source, unless noted: active = inhibition above about 30%; inactive = the rest.

SMILES | CYP2C19 act | CYP2C9 activ | PostGolgi yeast | CYP2C9 inhib | CYP2C19 inhib | PostGolgi ctrl
CCc1nn(CCCC(=O)N2CCc3ccccc3C2)c(=O)c2cc3occc3n12 | 0.2 | 0.9 | -3 | 8 | 80* | 16
CN(C)C(=O)CN(C)S(=O)(=O)c1ccc(Cl)cc1 | 0.7 | 1.1 | 1 | -10 | 32 | 6
c1ccc(-n2nnnc2NCCc2c[nH]c3ccccc23)cc1 | 0 | 0.2 | -7 | 81* | 98* | 2
COC(=O)c1ccccc1NC(=O)c1ccccc1N(C)S(C)(=O)=O | 0.5 | 0.6 | -1 | 39 | 50* | 6
C(=N\Nc1nc(-c2ccccc2)cs1)/c1cccs1 | 0.5 | 0.6 | -10 | 41 | 45 | 4
COc1ccc(-n2c(N3CCN(C)CC3)nc3sc4c(c3c2=O)CCCCC4)cc1 | 0.4 | 0.6 | 0 | 41 | 64* | 3
COc1ccc(CSc2nnc(N)s2)cc1F | 0.3 | 0.8 | -3 | 19 | 69* | 6
COC(=O)C(C(C)=O)C1=C/C(=N\S(=O)(=O)c2ccc(C)cc2)c2ccccc2C1=O (stereo unspecified) | 0.1 | 0.1 | 1 | 89* | 90* | 6
Cc1nn(-c2ccccc2)c(C)c1NC(=O)c1ccc(S(=O)(=O)N2CCCC2)cc1 | 0.9 | 0.4 | 6 | 57* | 12 | 2
Cc1ccc(-c2nn3c(-c4ccco4)nnc3c3ccccc23)cc1S(=O)(=O)N1CCOCC1 | 0.9 | 0.8 | . | 17 | 6 | .
Cc1cccc(NS(=O)(=O)c2c(C)n[nH]c2C)c1 | 0.3 | 0.2 | 7 | 79* | 68* | 27
O=C(OCc1nnc(-c2ccccc2)o1)c1ccco1 | 0.8 | 0.9 | 0 | 6 | 18 | -1
COc1ccccc1CNC(=O)C1CC(c2c(Cl)cccc2Cl)=NO1 (stereo unspecified) | 0.2 | 2.2* | 2 | -115 | 84* | 7
Cc1ccc(CCSCC(=O)O)cn1 | 1.1 | 1 | -6 | -5 | -7 | 1
O=C1OCCC1Sc1nc2cc(Cl)ccc2n1Cc1ccccc1 (stereo unspecified) | 0.4 | 0.5 | 3 | 48 | 59* | 20
COC(=O)c1sccc1Oc1ccc(F)cc1[N+](=O)[O-] | 0.6 | 0.9 | 10 | 12 | 35 | 7
CCOC(=O)Cc1csc(NC(=O)c2sc3nc4c(C)cc(C)cc4cc3c2N)n1 | 0.7 | 0.4 | -5 | 59* | 28 | 11
COc1ccc(/C=N/NC(=O)CCc2ccccc2)cc1O | 1 | 0.9 | 3 | 11 | 1 | 6
COc1ccc(OC)c(C2=NOC(C(=O)Nc3ccccc3SC)C2)c1 (stereo unspecified) | 0.1 | 1.3 | -1 | -33 | 86* | 16
O=C1N/C(=N\N=C\c2cccnc2)SC1Cc1ccc(SC(F)F)cc1 (stereo unspecified) | 1 | 0.5 | 3 | 53* | 2 | 3
COCCn1nnnc1C(c1ccc(Cl)cc1)N1CCSCC1 (stereo unspecified) | 0.2 | 0.7 | -1 | 35 | 79* | 2
CCN1CCN(c2nc3c(c(=O)n(C)c(=O)n3C)n2Cc2cccc3ccccc23)CC1 | 0.8 | 0.8 | 7 | 22 | 16 | 3
O=C(c1cccc2ccccc12)N1CCN(CC2CC=CCC2)CC1 (stereo unspecified) | 0.9 | 2.6* | 7 | -158 | 9 | 0
CCCOc1ccc(/C(O)=C2\C(=O)C(=O)N(CCCN(C)C)C23C(=O)N(C)c2ccccc23)cc1 (stereo unspecified) | 1 | 1.2 | . | -20 | -4 | .
COc1ccccc1N1CCN(C(=O)CSc2ccc3c(C)cc(C)nc3n2)CC1 | . | . | 2 | . | . | 6
CC(C)c1cc(C(=O)Nc2cccc(Cl)c2)no1 | 0.9 | 1 | -5 | 2 | 11 | -11
CC1=C(C(N)=O)C(c2cccc(O)c2)n2nc(CCCO)nc2N1 (stereo unspecified) | 1.2 | 1.1 | 3 | -8 | -17 | 2
CCCn1c(NC(=O)c2ccc(Cl)c(S(=O)(=O)N3CCCC3)c2)nc2ccccc21 | 0.2 | 0.2 | 0 | 84* | 83* | 20
CCCc1cc(C(=O)Nc2cc(Br)ccc2O)no1 | 1.2 | 0.7 | -2 | 31 | -20 | 15
